The values below come from ChEMBL document CHEMBL4513216, “Probing the Open Global Health Chemical Diversity Library for Multistage-Active Starting Points for Next-Generation Antimalarials” (ACS Infect Dis, 2020).

The whole screen tested about 65,000 compounds, of which about 2,100 (3.2%) showed an effect of 50% or more. The median lay at about -52%. The full list was thinned out, with strong results kept by preference.

In the experiment the test system is Plasmodium falciparum. As to the kind of experiment: Screen against P. falciparum Asexual Blood Stage (ABS), at 5uM. It is filed as functional, Dd2. Particulars: tested at 5 uM.
With `Cc1cc(CN2C[C@@H]3CN(C(=O)c4ccco4)CCO[C@@H]3C2)no1`, the INHIBITION is given as -45%. As for `O=C(C1CCC1)N1CCC2(CC1)OCCO2`, the figure is -22.7%. Take `COC[C@@H]1CCC[C@]12CN(Cc1cccc(C)n1)CCO2`: the INHIBITION was found to be -26.8%. On to `Fc1ccccc1Sc1ccccc1CNC1=NCCN1`, for which the INHIBITION was 77.4%. With `Cc1nc(CN2C[C@@H]3CN(C(=O)c4ccncc4)C[C@@H]3C2)cs1`, the INHIBITION is -67.5%. As for `CC(C)CCN1CCC2(CNS(=O)(=O)c3cccnc3O2)C1` (stereo not drawn), the figure is -5.49%. As for `Cc1noc(C)c1CN1C[C@@H](OCC(=O)N(C)C)[C@H]2OCCC[C@H]21`, the figure is -76.4%; as for `CC(NCC1(N(C)C)CCOCC1)c1ccc(Cl)cc1` (stereo not drawn), 74.6%. Regarding `Fc1cccc(CN2CCC(c3cc4ncccc4cn3)CC2)c1F`, the INHIBITION is 89.4%. For `C/C(=C\c1ccco1)CN(C)C(C)Cc1cc(C)ccn1` (stereo not drawn) the value was -0.191%. For `CC(=O)Nc1ccc(-c2ccccc2CCN)cc1` the value was -115%; for `O=C(Cc1ccncc1)N1C[C@@H]2CC[C@H]1CN(Cc1cccnc1)C2`, 10.9%. With `Cc1ccsc1CNCC1CCCN1c1cccnn1` (stereo not drawn), the INHIBITION is 78.8%. As for `Cc1cc(-c2cnc(N3CCCC3)nc2C(C)C)on1`, the figure is 10.2%.

As for `Cc1cnn(CC2CCN(CC(O)c3ccccc3Cl)CC2)c1` (stereo not drawn), the INHIBITION is given as 78%. On to `CCCN(C(=O)c1cccnc1)c1nc2c(s1)CCc1c-2cnn1C`, for which the INHIBITION was 82.4%.

In the case of `COc1ccc(CN2C[C@H]3CCC[C@@H](CN(C)C)[C@H]3C2)cn1`, the INHIBITION is recorded as 50%. As for `Cc1cccc(CN2C(=O)CCC23CCNCC3)n1`, the INHIBITION is given as -102%. For `Cc1ccc(CN2CCN(C)c3ncccc3C2)o1` the value was -75.5%; for `CO[C@H]1CN(CC2CC2)[C@@H]2CCCO[C@H]12`, 7.3%.

For the molecule `Clc1ccc(C2(CNC3=NCCN3)CCCC2)cc1`, the INHIBITION is on record as 83.7%.

As to `CC(C)c1cc(CN2CCN(c3cccnc3)CC2)n(C)n1`, the INHIBITION is reported as -52.7%. On to `CSc1nccc(N2CCC3(CCCN(CC4CC4)C3)C2)n1` (stereo not drawn), for which the INHIBITION is given as -48.7%.

For `NC(=O)CN1CCCCC1c1ccc(-n2ccnc2)nc1` (stereo not drawn), the INHIBITION was -59.6%. Consider `Cc1ccc2[nH]c(-c3cn(C4CCNCC4)nn3)nc2c1C`, for which the INHIBITION stood at 85.5%.

In the case of `c1cnc(N2CCCC3(COCCN(CC4CC4)C3)C2)nc1` (stereo not drawn), the INHIBITION is listed as 37.4%.

Turning to `CCc1nc(CN2CCCN(C(=O)Cc3cccs3)CC2)cs1`, the INHIBITION was 3.65%.

In the case of `O=C1CO[C@H]2CN(Cc3ccccc3Br)C[C@@H]2N1`, the INHIBITION is recorded as 7.05%. For `CO[C@H]1CCN(C(=O)Cc2ccsc2)[C@@H]2CN(CC3CC3)C[C@H]12` the value was 19.6%; for `Cc1cccc(C)c1Nc1noc2c1CN(C(=O)c1ccn(C)n1)CC2`, 86.6%.

For `COCCNC(=O)[C@@]12CCO[C@@H]1CCN(Cc1ccncc1)C2`, the INHIBITION is listed as -51.1%. In the case of `Cc1cccc(CN2CCC3(CCN(c4ncccn4)CC3)C2=O)c1`, the INHIBITION is given as 76%. As for `CCOc1ccc(Br)cc1C1CCCN1` (stereo not drawn), the figure is 72.9%; as for `CCCN1CCC[C@]2(CCC(=O)N2Cc2ccncc2)[C@H]1CC`, -97.5%; as for `CC(=O)N1CCN([C@@H]2CN(C(=O)Cc3ccccc3C)C[C@H]2O)CC1`, -146%. Turning to `COCCN1C[C@@H]2[C@@H](OC)CCN(Cc3cccc(C)n3)[C@@H]2C1`, the INHIBITION worked out at -1.19%.

`NC(=O)c1ccc(N2CCCCC2)c(NC(=O)c2ccc(Br)cc2)c1`: the INHIBITION is listed as 71.3%. For the molecule `Cc1cc(C)nc(-n2nc(C)c3c2NC(=O)CSC3c2cnn(C)c2)n1` (stereo not drawn), the INHIBITION is on record as -48.5%.

`COc1ccc(C(=O)C2CCCN(Cc3cccc(F)c3)C2)c(OC)c1` (stereo not drawn): the INHIBITION was 23.9%. As for `c1ccc(Sc2ccc3c(c2)OCO3)c(CNC2=NCCN2)c1`, the figure is 83.7%; as for `CCN1C(=O)C2(CCCCC2)NC12CCSCC2`, -40%; as for `COc1ncccc1CN1C[C@H]2CCN(c3ncccn3)C[C@H]2C1`, -39%. `CC(=O)N1CCC(CCNC(C)Cc2ccc(F)cc2)CC1` (stereo not drawn): the INHIBITION was determined as -0.762%. Regarding `CN1CCO[C@H]2CN(C(=O)c3ccoc3)C[C@H]21`, the INHIBITION was -144%. As for `c1ccc(-c2nc3c(c(NCc4n[nH]c5c4CCC5)n2)CCNC3)cc1`, the figure is 89.6%. Regarding `CC(=O)c1cc(CC(=O)N2CCN(CCOc3ccccc3)CC2)cs1`, the INHIBITION is on record as 7.62%. As for `COCC(=O)N1CCC2(CCN(Cc3cccnc3)C2)CC1`, the INHIBITION is given as -7.11%. As for `Cc1cc(C)c(CNc2ncnc3ccccc23)c(=O)[nH]1`, the figure is 14.5%; as for `COc1ncccc1CN1C[C@@H]2COC[C@]2(CNS(C)(=O)=O)C1`, -44.2%; as for `O=C([C@H]1C[C@H]2OCC[C@H]2N(Cc2ccncc2)C1)N1CCCCO1`, -62.9%. Take `COC(=O)NCCC(=O)NC(C)Cc1cccc(Br)c1` (stereo not drawn): the INHIBITION came out at -15.7%. `Cc1nc(CN2CCC23CCN(C(=O)c2ccncc2)CC3)cs1`: the INHIBITION was 2.76%. For `Cc1c(CN2CCCC(C(=O)c3ccc(C(C)(C)C)cc3)C2)cnn1C` (stereo not drawn) the value was 57.9%. For `O=C(NCc1ccccn1)[C@@H]1COC[C@H]2CNC[C@H]21` the value was -8.97%. Consider `CC(C)COC(=O)N1CCC2(CCNC2)C1` (stereo not drawn), for which the INHIBITION was -93.7%. In the case of `O=C1N(Cc2ccc(F)c(F)c2)CCCC1(O)CNCC1CCCCC1` (stereo not drawn), the INHIBITION is given as 74.1%. Take `c1cncc(OC[C@@H]2CCC[C@@]23CN(Cc2nccs2)CCO3)c1`: the INHIBITION is -85.2%. For `NCC1(c2cccc(Br)c2)CCOCC1` the value was 79.5%. For `CCC(=O)NCC(=O)NCC(C)(C)c1cccc(Br)c1` the value was 87.2%; for `FC(F)(F)c1ccccc1CCC1CCCN(Cc2cscn2)C1` (stereo not drawn), 79.6%. For `CN1CCC(n2cc3nc(N)[nH]cc-3c2=O)CC1` the value was -44.7%. Take `CN(Cc1cc(F)cc2cccnc12)CC1CCN(CCO)CC1`: the INHIBITION was 84.7%. Take `CC(C)NC(=O)[C@H]1C[C@@H]2[C@@H](C1)OCCN2Cc1cccnc1`: the INHIBITION was -95.4%.
